A short description of test [1]: BSK_4H_Eotaxin3: BioMAP Diversity Plus: 4H Assay for Eotaxin 3 Biomarker Activity (AID 2283000; active = hit-call score of the fitted dose curve at least 0.9, where 1 is the maximum; inactive = score below 0.9;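 as to outcome: CCL26 protein level quantified by ELISA in parallel with SRB cytotoxicity check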). The following applies: primary human endothelial cells (HUVEC); actives raise or lower the signal. In a few lines:
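Chemicals were added to human umbilical vein endothelium cultures, and Eotaxin-3 was quantified by ELISA at 24 h. Values were derived by bidirectional fitting with DMSO serving as negative control and activity baseline.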

The target of test [2] is human Peroxisome Proliferator-activated Receptor alpha (PPARa), PPARA (gene 5465) (UniProt Q07869). Put plainly: ATG_PPARa_TRANS: Attagene TRANS-FACTORIAL HepG2 Assay for human Peroxisome Proliferator-activated Receptor alpha (PPARa) (AID 2283001).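 As to AC50: potency for gain of reporter signal over DMSO so agonist or activator.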 In a few lines: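 Measures transcriptional activity of an exogenous chimeric PPARa-Gal4 protein in transiently transfected HepG2 cells after 24 h dosing. Reporter mRNA quantified via RT-PCR and capillary electrophoresis; DMSO served as negative control.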
human Peroxisome Proliferator-activated Receptor alpha (PPARa), PPARA (gene 5465), sequence (Q07869 whole entry, looked up, the tested form may be a part): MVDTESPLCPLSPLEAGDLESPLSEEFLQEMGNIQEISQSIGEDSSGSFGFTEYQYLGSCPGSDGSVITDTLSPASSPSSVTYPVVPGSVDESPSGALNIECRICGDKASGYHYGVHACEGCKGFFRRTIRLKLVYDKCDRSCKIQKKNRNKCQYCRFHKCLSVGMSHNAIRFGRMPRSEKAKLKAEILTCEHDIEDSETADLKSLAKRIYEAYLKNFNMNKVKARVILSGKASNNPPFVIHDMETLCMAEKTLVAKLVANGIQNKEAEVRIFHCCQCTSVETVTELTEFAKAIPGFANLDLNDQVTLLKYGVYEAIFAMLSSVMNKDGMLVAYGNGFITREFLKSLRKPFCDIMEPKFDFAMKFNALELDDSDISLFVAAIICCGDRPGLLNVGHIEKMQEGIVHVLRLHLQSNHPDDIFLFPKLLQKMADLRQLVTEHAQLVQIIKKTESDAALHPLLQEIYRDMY

The target of test [3] is human Peroxisome Proliferator-activated Receptor delta (PPARd), PPARD (gene 5467) (UniProt Q03181). Put plainly: ATG_PPARd_TRANS: Attagene TRANS-FACTORIAL HepG2 Assay for human Peroxisome Proliferator-activated Receptor delta (PPARd) (AID 2283002). In short, it runs like this:
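Fluorescence from capillary electrophoresis of labelled RT-PCR reporter fragments gives the signal; DMSO sets baseline. Cells: HepG2 transiently carrying GAL4-UAS reporter units plus chimeric nuclear receptor-Gal4 proteins, exposed to chemicals for 24 h.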

Read-out in test [4]: Intercellular Adhesion Molecule 1 (ICAM1), ICAM1 (gene 3383)
Put plainly: BSK_3C_ICAM1: BioMAP Diversity Plus: 3C Assay for Intercellular Adhesion Molecule 1 (ICAM1) Biomarker Activity (AID 2283003; active = hit-call score of the fitted dose curve at least 0.9, where 1 is the maximum; inactive = score below 0.9). As to conditions: primary human endothelial cells (HUVEC); actives raise or lower the signal. In short, it runs like this:
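Primary human umbilical vein endothelial cells in the BioMAP 3C system were exposed to chemicals for 24 h, then ICAM-1 was quantified by ELISA. Activity was fitted bidirectionally against the DMSO negative control baseline.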

Test [5] in a line: BSK_3C_Proliferation: Cell Proliferation Assessment in the BioMAP Diversity Plus: 3C Assay (AID 2283006; active = hit-call score of the fitted dose curve at least 0.9, where 1 is the maximum; inactive = score below 0.9;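 as to AC50: potency may reflect either rise or fall in cell number versus DMSO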). The following applies: primary human endothelial cells (HUVEC). In a few lines:
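Human umbilical vein endothelial cells were grown sub-confluent and exposed to chemical for 48 h, then fixed with 10% TCA and stained with 0.1% sulforhodamine B; absorbance at 560 nm gave relative cell number, fitted bidirectionally against DMSO baseline.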

Test [6] deals with Peroxisome proliferator-activated receptor gamma (Homo sapiens) (UniProt P37231). Nature of the test: ATG_PPARg_TRANS: Attagene TRANS-FACTORIAL HepG2 Assay for human Peroxisome Proliferator-activated Receptor-gamma (PPARg) (AID 2283007). In short, it runs like this:
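Chimeric NR-Gal4 transactivation is measured in transiently transfected HepG2 cells by reporter mRNA induction at 24 h. Detection uses RT-PCR with fluorescent labelling and capillary electrophoresis; DMSO defines baseline.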

The target in test [7] is Nuclear receptor subfamily 1 group I member 2 (Homo sapiens) (UniProt O75469). Put plainly: ATG_PXR_TRANS: Attagene TRANS-FACTORIAL HepG2 Assay for human Pregnane X Receptor (PXR) (AID 2283008). In short, it runs like this: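 HepG2 cells transiently transfected with GAL4-UAS reporter units and PXR-Gal4 chimera, exposed 24 h. Reporter mRNA quantified by RT-PCR, fluorescent labelling, HpaI digestion and capillary electrophoresis; gain of signal vs DMSO.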
Nuclear receptor subfamily 1 group I member 2 (Homo sapiens), sequence (O75469 whole entry, looked up, the tested form may be a part): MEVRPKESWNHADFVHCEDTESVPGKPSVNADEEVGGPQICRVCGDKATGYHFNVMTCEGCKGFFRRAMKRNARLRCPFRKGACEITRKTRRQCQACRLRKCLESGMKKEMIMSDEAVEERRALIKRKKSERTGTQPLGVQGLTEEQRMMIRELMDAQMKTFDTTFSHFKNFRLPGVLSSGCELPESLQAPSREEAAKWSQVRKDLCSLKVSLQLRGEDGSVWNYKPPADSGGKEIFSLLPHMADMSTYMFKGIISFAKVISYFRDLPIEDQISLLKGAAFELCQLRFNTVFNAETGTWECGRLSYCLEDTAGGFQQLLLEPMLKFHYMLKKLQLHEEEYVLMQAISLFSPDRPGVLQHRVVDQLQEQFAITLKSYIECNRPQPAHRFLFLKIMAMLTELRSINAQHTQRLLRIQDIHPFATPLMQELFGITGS

The target of test [8] is Retinoic acid receptor RXR-alpha (Homo sapiens) (UniProt P19793). Nature of the test: ATG_RXRa_TRANS: Attagene TRANS-FACTORIAL HepG2 Assay for human Retinoid X Receptor alpha (RXRa) (AID 2283012). In short, it runs like this:
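HepG2 cells transiently transfected with multiplexed GAL4-UAS reporter units and chimeric NR-GAL4 fusions, dosed 24 h. Reporter mRNA measured by RT-PCR, FAM labelling, HpaI digestion and capillary electrophoresis; gain-of-signal fitted relative to DMSO baseline.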

The target in test [9] is human Retinoid X Receptor beta (RXRb), RXRB (gene 6257) (UniProt P28702). Nature of the test: ATG_RXRb_TRANS: Attagene TRANS-FACTORIAL HepG2 Assay for human Retinoid X Receptor beta (RXRb) (AID 2283013). In short, it runs like this: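 HepG2 cells transiently transfected with multiplexed reporter units driven by GAL4-UAS and exogenous chimeric NR-Gal4 proteins; treated 24 h. Reporter mRNA measured by RT-PCR, 6-FAM labelling and capillary electrophoresis; gain-of-signal fitted versus DMSO baseline.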
human Retinoid X Receptor beta (RXRb), RXRB (gene 6257), sequence (P28702 whole entry, looked up, the tested form may be a part): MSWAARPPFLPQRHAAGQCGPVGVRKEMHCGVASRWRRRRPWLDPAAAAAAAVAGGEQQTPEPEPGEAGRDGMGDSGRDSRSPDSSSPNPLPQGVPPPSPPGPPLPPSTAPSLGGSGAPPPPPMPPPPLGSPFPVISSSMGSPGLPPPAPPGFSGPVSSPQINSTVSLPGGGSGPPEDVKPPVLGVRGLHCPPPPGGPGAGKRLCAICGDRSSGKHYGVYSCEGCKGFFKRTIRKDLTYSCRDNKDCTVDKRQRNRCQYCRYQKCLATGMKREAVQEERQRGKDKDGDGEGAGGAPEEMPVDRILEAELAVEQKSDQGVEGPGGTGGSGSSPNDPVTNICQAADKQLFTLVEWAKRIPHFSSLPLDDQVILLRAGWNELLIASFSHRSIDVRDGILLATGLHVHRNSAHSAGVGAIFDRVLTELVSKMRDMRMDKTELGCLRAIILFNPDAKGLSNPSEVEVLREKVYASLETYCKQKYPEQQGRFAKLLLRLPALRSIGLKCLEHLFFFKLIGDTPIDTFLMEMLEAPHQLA

Read-out in test [10]: E-selectin (Homo sapiens) (UniProt P16581)
Put plainly: BSK_3C_Eselectin: BioMAP Diversity Plus: 3C Assay for Eselectin Biomarker Activity (AID 2283015; active = hit-call score of the fitted dose curve at least 0.9, where 1 is the maximum; inactive = score below 0.9;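 as to outcome: cell surface E-selectin protein quantified by ELISA 24 h after dosing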). The following applies: primary human endothelial cells (HUVEC); actives raise or lower the signal. In a few lines:
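ELISA read-out of E-selectin on endothelial monolayers after 24 h chemical treatment. Human umbilical vein primary cells served as the system, with DMSO defining baseline activity for bidirectional fitting.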

Read-out in test [11]: Interleukin-1 alpha (IL1a), IL1A (gene 3552)
Nature of the test: BSK_BE3C_IL1a: BioMAP Diversity Plus: BE3C Assay for Interleukin-1 alpha (IL1a) Biomarker Activity (AID 2283016; active = hit-call score of the fitted dose curve at least 0.9, where 1 is the maximum; inactive = score below 0.9). As to conditions: primary human bronchial epithelial cells; actives raise or lower the signal. In short, it runs like this:
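Human primary bronchial epithelial cells (BE3C system) were dosed with compound and IL-1a measured by ELISA 24 h later. Activity was fitted bidirectionally against DMSO baseline; cytotoxicity was tracked in parallel cultures by SRB total-protein staining.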

Read-out in test [12]: Monocyte Chemoattractant Protein-1 (MCP1), CCL2 (gene 6347)
Nature of the test: BSK_3C_MCP1: BioMAP Diversity Plus: 3C Assay for Monocyte Chemoattractant Protein-1 (MCP1) Biomarker Activity (AID 2283017; active = hit-call score of the fitted dose curve at least 0.9, where 1 is the maximum; inactive = score below 0.9). As to conditions: primary human endothelial cells (HUVEC); actives raise or lower the signal. In short, it runs like this: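 ELISA read-out of MCP-1 from human umbilical vein endothelial cell cultures harvested 24 h post-dosing. Gain or loss of signal was fitted relative to DMSO.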

Read-out in test [13]: Monocyte Chemoattractant Protein-1 (MCP1), CCL2 (gene 6347)
Nature of the test: BSK_4H_MCP1: BioMAP Diversity Plus: 4H Assay for Monocyte Chemoattractant Protein-1 (MCP1) Biomarker Activity (AID 2283018; active = hit-call score of the fitted dose curve at least 0.9, where 1 is the maximum; inactive = score below 0.9). The following applies: primary human endothelial cells (HUVEC); actives raise or lower the signal. In a few lines:
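Human umbilical vein endothelial cells (4H system) dosed with chemical; MCP-1 measured by ELISA 24 h after dosing. Bidirectional curve fitting against DMSO negative control as baseline; parallel SRB total-protein staining tracks overt cytotoxicity.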

Read-out in test [14]: Human Leukocyte Antigen - DR isotype (HLADR), HLA-DRA (gene 3122)
Nature of the test: BSK_3C_HLADR: BioMAP Diversity Plus: 3C Assay for Human Leukocyte Antigen - DR isotype (HLADR) Biomarker Activity (AID 2283019; active = hit-call score of the fitted dose curve at least 0.9, where 1 is the maximum; inactive = score below 0.9;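 as to outcome: ELISA of cell-surface HLA-DR on HUVEC 24 h after dosing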). The following applies: primary human endothelial cells (HUVEC); actives raise or lower the signal. In short, it runs like this:
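ELISA readout of surface HLA-DR on human umbilical vein endothelium, taken 24 h after chemical treatment. Gain- and loss-of-signal were both fitted relative to DMSO.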

Test [15] has as its target human Retinoic Acid Receptor beta (RARb), RARB (gene 5915) (UniProt P10826). Put plainly: ATG_RARb_TRANS: Attagene TRANS-FACTORIAL HepG2 Assay for human Retinoic Acid Receptor beta (AID 2283004). In a few lines:
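Transient transfection of HepG2 with multiple reporter units → chemical dosing, 24 h → total RNA isolation → RT with oligo(dT) → reporter-specific PCR, 6-FAM primer extension, HpaI digest → capillary electrophoresis. Positive direction vs DMSO control.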

The target in test [16] is Retinoic acid receptor alpha (Homo sapiens) (UniProt P10276). Nature of the test: ATG_RARa_TRANS: Attagene TRANS-FACTORIAL HepG2 Assay for human Retinoic Acid Receptor alpha (RARa) (AID 2283005). In a few lines: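 HepG2 transiently transfected with multiplex GAL4-UAS reporter units including a human RARa–GAL4 chimera; 24 h compound exposure. Reporter mRNA quantified by RT-PCR, 6-FAM labeling and capillary electrophoresis; gain of signal versus DMSO.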

Test [17] concerns the target human Retinoic Acid Receptor gamma (RARg), RARG (gene 5916) (UniProt P13631). Put plainly: ATG_RARg_TRANS: Attagene TRANS-FACTORIAL HepG2 Assay for human Retinoic Acid Receptor gamma (RARg) (AID 2283009). In a few lines:
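HepG2 cells transiently transfected with multiplexed reporter units expressing chimeric RARg-GAL4 and GAL4-UAS-driven reporters; 24 h compound exposure. Reporter mRNA quantified by RT-PCR with fluorescent labelling and capillary electrophoresis; gain-of-signal fitted relative to DMSO baseline.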

The target of test [18] is human Thyroid Receptor alpha (THRa1), THRA (gene 7067) (UniProt P10827). Put plainly: ATG_THRa1_TRANS: Attagene TRANS-FACTORIAL HepG2 Assay for human Thyroid Receptor alpha (THRa1) (AID 2283014). In a few lines: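 Reporter transcript induction, read by capillary electrophoresis of 6-FAM-labelled RT-PCR products, reflects activity of a transfected THRa1-Gal4 fusion in HepG2 liver cells. Cells were dosed for 24 h; activity was fitted in the positive direction against DMSO.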
human Thyroid Receptor alpha (THRa1), THRA (gene 7067), sequence (P10827 whole entry, looked up, the tested form may be a part): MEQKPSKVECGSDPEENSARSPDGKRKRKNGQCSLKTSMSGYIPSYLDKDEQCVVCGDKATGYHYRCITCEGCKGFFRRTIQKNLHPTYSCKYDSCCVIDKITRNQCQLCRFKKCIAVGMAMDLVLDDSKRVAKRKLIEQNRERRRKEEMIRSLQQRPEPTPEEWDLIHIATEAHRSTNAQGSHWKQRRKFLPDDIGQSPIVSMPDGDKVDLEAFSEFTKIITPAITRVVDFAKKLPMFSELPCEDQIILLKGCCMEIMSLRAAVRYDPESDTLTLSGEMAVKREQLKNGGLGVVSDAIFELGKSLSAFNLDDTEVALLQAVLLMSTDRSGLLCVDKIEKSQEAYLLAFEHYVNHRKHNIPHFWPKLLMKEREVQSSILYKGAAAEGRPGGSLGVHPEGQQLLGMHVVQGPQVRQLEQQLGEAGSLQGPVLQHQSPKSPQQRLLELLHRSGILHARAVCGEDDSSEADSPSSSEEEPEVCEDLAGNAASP

The target in test [19] is human RAR-related Orphan Receptor gamma (RORg), RORC (gene 6097) (UniProt P51449). Put plainly: ATG_RORg_TRANS: Attagene TRANS-FACTORIAL HepG2 Assay for human RAR-related Orphan Receptor gamma (RORg) (AID 2283011). In a few lines: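 First, HepG2 liver cells were transfected with GAL4-UAS-driven reporter constructs and the RORg-Gal4 fusion. Next, they were treated with chemical for 24 h. Finally, reporter mRNA was quantified by RT-PCR and capillary electrophoresis, with upward activity fitted against DMSO.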

For test [20], the target named is human RAR-related Orphan Receptor beta (RORb), RORB (gene 6096) (UniProt Q92753). Put plainly: ATG_RORb_TRANS: Attagene TRANS-FACTORIAL HepG2 Assay for human RAR-related Orphan Receptor beta (RORb) (AID 2283010). In short, it runs like this:
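HepG2 cells were transiently transfected with multiplexed GAL4-UAS reporter units expressing chimeric nuclear receptor–GAL4 proteins, then dosed for 24 h. Reporter mRNA was quantified by RT-PCR with fluorescent labelling and capillary electrophoresis; gain of signal was fitted relative to DMSO.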

“And” between values parts separate entries of the source, which are not always exact repeats. Equal values may be shown once. Results filed as inconclusive are left out. A structure can be active in one record and inactive in another. The source made the active and inactive calls. The calls were made as follows, unless noted: active = hit-call score of the fitted dose curve at least 0.9, where 1 is the maximum; inconclusive = response in the unintended direction; inactive = score below 0.9.

E-selectin (Homo sapiens), sequence (P16581 whole entry, looked up): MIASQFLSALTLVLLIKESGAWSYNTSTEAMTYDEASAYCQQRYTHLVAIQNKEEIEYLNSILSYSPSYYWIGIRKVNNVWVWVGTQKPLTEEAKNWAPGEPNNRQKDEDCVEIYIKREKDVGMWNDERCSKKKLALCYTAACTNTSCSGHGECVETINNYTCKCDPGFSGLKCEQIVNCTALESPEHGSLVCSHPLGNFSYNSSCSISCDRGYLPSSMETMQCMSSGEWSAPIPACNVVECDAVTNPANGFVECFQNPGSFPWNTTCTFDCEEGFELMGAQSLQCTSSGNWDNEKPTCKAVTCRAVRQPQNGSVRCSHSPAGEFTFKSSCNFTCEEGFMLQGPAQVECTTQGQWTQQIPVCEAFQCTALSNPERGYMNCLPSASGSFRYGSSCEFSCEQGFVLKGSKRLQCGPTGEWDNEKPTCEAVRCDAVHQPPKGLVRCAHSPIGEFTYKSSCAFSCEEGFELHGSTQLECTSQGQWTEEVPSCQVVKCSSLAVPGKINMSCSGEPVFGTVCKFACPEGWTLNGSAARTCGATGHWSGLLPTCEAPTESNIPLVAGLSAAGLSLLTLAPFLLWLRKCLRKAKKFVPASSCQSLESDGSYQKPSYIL
human Peroxisome Proliferator-activated Receptor delta (PPARd), PPARD (gene 5467), sequence (Q03181 whole entry, looked up, the tested form may be a part): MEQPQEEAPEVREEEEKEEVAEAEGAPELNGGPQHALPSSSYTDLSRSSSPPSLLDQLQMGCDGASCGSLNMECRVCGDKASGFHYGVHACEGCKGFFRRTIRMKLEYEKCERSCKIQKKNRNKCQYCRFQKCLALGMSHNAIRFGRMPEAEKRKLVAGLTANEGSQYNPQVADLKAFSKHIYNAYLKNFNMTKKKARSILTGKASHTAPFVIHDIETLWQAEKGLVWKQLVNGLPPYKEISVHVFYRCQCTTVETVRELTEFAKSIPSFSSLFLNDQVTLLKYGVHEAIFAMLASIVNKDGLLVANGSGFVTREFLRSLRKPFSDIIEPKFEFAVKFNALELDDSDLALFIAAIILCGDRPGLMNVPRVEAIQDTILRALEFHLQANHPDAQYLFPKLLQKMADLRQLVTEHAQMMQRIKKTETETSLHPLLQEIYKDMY
Retinoic acid receptor RXR-alpha (Homo sapiens), sequence (P19793 whole entry, looked up, the tested form may be a part): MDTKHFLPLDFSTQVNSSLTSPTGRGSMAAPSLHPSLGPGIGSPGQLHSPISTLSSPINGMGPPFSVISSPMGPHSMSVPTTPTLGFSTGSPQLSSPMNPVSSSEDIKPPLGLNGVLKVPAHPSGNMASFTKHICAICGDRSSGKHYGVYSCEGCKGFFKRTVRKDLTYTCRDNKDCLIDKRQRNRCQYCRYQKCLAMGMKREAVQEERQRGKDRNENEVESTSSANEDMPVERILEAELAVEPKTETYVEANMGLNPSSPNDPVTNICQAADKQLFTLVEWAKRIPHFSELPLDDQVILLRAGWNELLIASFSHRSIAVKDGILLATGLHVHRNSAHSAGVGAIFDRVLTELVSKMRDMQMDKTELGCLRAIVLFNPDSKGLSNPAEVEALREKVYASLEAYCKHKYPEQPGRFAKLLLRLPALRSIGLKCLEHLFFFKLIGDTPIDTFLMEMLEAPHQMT
human Retinoic Acid Receptor beta (RARb), RARB (gene 5915), sequence (P10826 whole entry, looked up): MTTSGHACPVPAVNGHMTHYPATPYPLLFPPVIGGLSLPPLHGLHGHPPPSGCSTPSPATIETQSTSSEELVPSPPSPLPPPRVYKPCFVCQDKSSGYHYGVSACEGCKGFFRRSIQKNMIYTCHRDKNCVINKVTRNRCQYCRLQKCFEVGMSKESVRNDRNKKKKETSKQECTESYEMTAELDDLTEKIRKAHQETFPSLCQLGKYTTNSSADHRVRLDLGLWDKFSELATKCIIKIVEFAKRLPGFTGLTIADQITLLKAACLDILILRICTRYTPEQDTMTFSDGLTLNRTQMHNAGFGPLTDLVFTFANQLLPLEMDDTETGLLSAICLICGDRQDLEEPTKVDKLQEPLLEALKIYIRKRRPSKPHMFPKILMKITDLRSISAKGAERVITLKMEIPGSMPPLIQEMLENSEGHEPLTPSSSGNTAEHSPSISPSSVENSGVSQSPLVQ
Peroxisome proliferator-activated receptor gamma (Homo sapiens), sequence (P37231 whole entry, looked up, the tested form may be a part): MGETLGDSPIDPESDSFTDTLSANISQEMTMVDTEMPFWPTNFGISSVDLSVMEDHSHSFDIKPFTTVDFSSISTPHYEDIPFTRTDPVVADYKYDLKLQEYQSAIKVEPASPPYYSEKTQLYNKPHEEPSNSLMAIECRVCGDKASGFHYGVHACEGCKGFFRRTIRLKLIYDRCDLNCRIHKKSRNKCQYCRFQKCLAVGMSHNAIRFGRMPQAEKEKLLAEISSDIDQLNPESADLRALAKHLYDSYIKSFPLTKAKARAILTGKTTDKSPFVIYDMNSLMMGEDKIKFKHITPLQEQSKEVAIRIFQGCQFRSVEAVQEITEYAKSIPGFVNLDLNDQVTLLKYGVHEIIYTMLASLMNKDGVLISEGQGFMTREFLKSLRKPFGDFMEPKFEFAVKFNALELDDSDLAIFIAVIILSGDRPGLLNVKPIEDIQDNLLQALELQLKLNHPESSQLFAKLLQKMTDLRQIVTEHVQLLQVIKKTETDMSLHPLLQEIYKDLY
human Retinoic Acid Receptor gamma (RARg), RARG (gene 5916), sequence (P13631 whole entry, looked up, the tested form may be a part): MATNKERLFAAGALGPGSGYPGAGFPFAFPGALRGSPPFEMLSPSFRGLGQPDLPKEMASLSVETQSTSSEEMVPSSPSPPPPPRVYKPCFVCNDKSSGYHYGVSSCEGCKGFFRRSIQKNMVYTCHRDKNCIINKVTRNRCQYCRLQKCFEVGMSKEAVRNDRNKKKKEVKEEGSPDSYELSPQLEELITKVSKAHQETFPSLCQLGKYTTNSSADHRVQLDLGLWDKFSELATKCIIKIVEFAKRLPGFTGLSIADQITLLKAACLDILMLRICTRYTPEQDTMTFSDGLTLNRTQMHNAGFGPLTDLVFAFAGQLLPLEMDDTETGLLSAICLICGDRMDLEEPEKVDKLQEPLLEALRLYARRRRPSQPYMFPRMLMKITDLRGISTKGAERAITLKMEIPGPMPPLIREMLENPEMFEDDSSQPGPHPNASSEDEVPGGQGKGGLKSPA

For `C=CC(=O)OCCCCCCCC(C)C`, the outcome in test [1], in test [2], in test [3], in [4], in test [7] and in test [8] was inactive. The result in [9], in test [12], in test [13] and in test [14] was inactive. For the same compound, the AC50 (usually the midpoint of the concentration-response curve, whichever way the signal moves) in test [5] is 9.67 µM (active); in test [6] it was 27.1 µM (active); in [10], 20 µM (active); in test [11] it was 719 nM (active).

`CCCCCCOC(=O)CCCCC(=O)OCCCCCC`: the outcome in [1], in test [2], in test [4], in test [15], in test [16] and in test [5] was inactive. For the same compound, the compound was classed as inactive in test [6], in test [7], in test [17], in test [8], in [18] and in [10]. Also, the result in [11], in test [12], in test [13] and in test [14] was inactive. For the same compound, in test [9], the AC50 was 54.2 µM (active).

On to `CCCCCCCO`, for which the outcome in test [1], in [2], in test [5], in test [6], in [7] and in [17] was inactive. In addition, the result in test [8], in [10], in test [11], in test [12], in [13] and in [14] was inactive. In test [9], the AC50 was 114 µM (active).

Take `Nc1cccc(N)n1`: the result in test [1], in test [2], in [3], in test [15], in [5] and in test [6] was inactive. Also, the compound was called inactive in test [7], in [19], in test [8], in test [9], in test [10] and in [11]. For the same compound, the outcome in [12], in [13] and in test [14] was inactive.

For `O=C(Cl)c1c(Cl)c(Cl)c(C(=O)Cl)c(Cl)c1Cl`, the result in test [1], in test [2], in [5], in [6], in [7] and in test [17] was inactive. Moreover, the compound was called inactive in test [8], in test [10], in test [11], in [12], in test [13] and in [14]. Moreover, the AC50 in [9] is 100 µM (active).

As for `O=C(O)c1ccc2c(c1)C(=O)OC2=O`, the compound was called inactive in [2].

In the case of `COc1ccc(C(=O)c2ccccc2)c(O)c1`, the AC50 is 20 µM (active) in [1]; 33.1 µM (active) in [6]; 27.3 µM (active) in test [7]; 28.7 µM (active) in [9]; 185 nM (active) in [12]; 27.8 µM (active) in test [14]. For the same compound, the result in test [3], in test [5], in [8], in test [10], in [11] and in [13] was inactive.

Take `CCCCCC[C@@H](O)C/C=C\CCCCCCCC(=O)OCC(O)CO` (stereo not given in full): the concentration at half-maximal activity (AC50) in [2] was 15.3 µM (active); in test [3], 27.7 µM (active); in [6] it was 57.8 µM (active); in test [9], 85 µM (active). Also, the compound was called inactive in [15], in test [16], in test [7], in test [17], in test [20] and in test [8]. Also, the compound was called inactive in [18].

For `Oc1ccccc1Cc1ccccc1O`, the result in test [1], in [3], in test [7], in test [17], in test [9] and in test [18] was inactive. Also, the outcome in test [10], in test [11], in test [12] and in test [14] was inactive. Besides, the AC50 was 7.87 µM (active) and 20 µM (active) in test [5]; 61.1 µM (active) in [6]; 1720 nM (active) in test [12]; 4.2 µM (active) and 10.9 µM (active) in test [13].

These data come from PubChem BioAssay (EPA / NIEHS).
